According to PubChem BioAssay (EPA / NIEHS):
More than one record can exist for a structure, and the calls need not agree. The source made the active and inactive calls. Rule for the calls: active = hit-call score of the fitted dose curve at least 0.9, where 1 is the maximum; inactive = score below 0.9.

Assay: CCTE_Shafer_MEA_dev_mutual_information_norm: CCTE's Neural Network Formation Assay for Mutual Information Normalization, Shafer Lab (AID 2284091);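 for AC50: potency is for a decrease in mutual information relative to DMSO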
Procedure: CCTE_Shafer_MEA_dev assay is conducted using Axion Biosystems 48 well microelectrode array (MEA) plates and Maestro recording system. Each well of the MEA plate contains a grid of 16 microelectrodes embedded in the culture surface. Electrically active cells, such as neurons, can be cultured over the electrodes, and electrical activity in these cells can be recorded extracellularly. The spontaneous firing of neurons is captured from each electrode on a microsecond timescale providing both temporally and spatially precise data. […] The CCTE_Shafer_MEA_dev assay uses primary cultures of rat cortical neurons. Recordings are made on days post-plating 5, 7, 9 and 12. As these cultures mature over time, neural networks develop functional activity and form cohesive networks in which electrical activity can be highly coordinated. CCTE_Shafer_MEA_dev_mutual_information_norm is 1 of 19 assay components of the CCTE_Shafer_MEA_dev assay. It is a measure of shared information between electrodes during a recording in a microelectrode array (MEA) using Axion Biosystems Maestro 768 channel amplifier with the AxIS adaptive spike detector. To collapse across multiple recordings made on days post-plating 5, 7, 9 and 12, the trapezoidal area-under-the-curve of the component is calculated.Data from the assay component CCTE_Shafer_MEA_dev_mutual_information_norm was analyzed into 1 assay endpoint. This assay endpoint, CCTE_Shafer_MEA_dev_mutual_information_norm, was analyzed in the negative analysis fitting direction relative to DMSO as the negative control and baseline of activity. Using a type of functional reporter, gain or loss-of-signal activity can be used to understand electrical activity.
On the day prior to culture, each well was coated thoroughly with 150 uL of 0.05% polyethyleneimine (PEI, Sigma Cat P3143) in 50 mM HEPES (Sigma Cat H7523) at a pH of 8. The plate was incubated at 37C for one hour. PEI was rinsed out with 500 uL of sterile water three times. Plates were stored at 4C until the day of culture. This culture was plated at a seeding density of 1.5 x 10^5 cells/well on a 48-well MEA plate, prepared as described above. Cells were administered via a 25 uL media/laminin ([…]; Sigma Cat L2020-1MG) drop directly onto the microelectrode array, as adding the cells with the laminin results in better attachment than pre-coating with laminin. After 2 hours, an additional 475 uL of cortical media was added and the cells returned to the incubator. Exposure starts at day 0 of plating and is continued over twelve days of network development until the experiment is terminated. Cells are fed with fresh medium on DIV 5 and 9, following the recordings on those days. The entire volume of media in the well is exchanged and any vehicle or compound treatment is renewed. Complete details are found in OP-NHEERL/ISTD/SBB/TJS/2015-03-r0 (available on request, email shafer.tim@epa.gov). Measurement of the electrical activity is non-invasive, and recordings can be made from the same plate over multiple different days of the culture. In cortical neurons, this allows for the measurement of extracellular action potentials over the period during which networks form in the MEA plate.

SMILES	outcome	AC50
C=CCc1ccc(O)c(OC)c1	inactive	–
CC(=O)Oc1ccccc1C(=O)O	inactive	15 µM (active)
CCCc1cc(=O)[nH]c(=S)[nH]1	inactive	–
OC[C@@H](O)[C@@H](O)[C@H](O)[C@H](O)CO	inactive	–
CC(C)c1ccc(C(=O)N=C(N)N)cc1S(C)(=O)=O	inactive	–
FC(F)(F)C(F)(F)C(F)(F)C(F)(F)C(F)(F)C(F)(F)CCI	inactive	–
C[Si]1(C)O[Si](C)(C)O[Si](C)(C)O[Si](C)(C)O1	inactive	–
Cc1cc(=O)[nH]c(=S)[nH]1	inactive	–
O=c1[nH]cc(F)c(=O)[nH]1	–	0.756 µM (active)
